This is a sample that favours compounds with a hit; in the whole collection about 2.6% have one here.
Cruzain inh noDet: inhibitors of Trypanosoma cruzi cruzain without detergent; P25779; purified cruzain, Z-FR-AMC fluorescence, no detergent; Potency, µM, for the others: max response, negative = inhibition, usual class: inhibitors; 2.3% of 200,000 active; AID 1476;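 note: plate controls were enzyme without inhibitor for no effect and buffer without enzyme for full effect; nearly all actives have a fitted effect of over 40% in size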
Target sequence (P25779 123-467 limits assumed): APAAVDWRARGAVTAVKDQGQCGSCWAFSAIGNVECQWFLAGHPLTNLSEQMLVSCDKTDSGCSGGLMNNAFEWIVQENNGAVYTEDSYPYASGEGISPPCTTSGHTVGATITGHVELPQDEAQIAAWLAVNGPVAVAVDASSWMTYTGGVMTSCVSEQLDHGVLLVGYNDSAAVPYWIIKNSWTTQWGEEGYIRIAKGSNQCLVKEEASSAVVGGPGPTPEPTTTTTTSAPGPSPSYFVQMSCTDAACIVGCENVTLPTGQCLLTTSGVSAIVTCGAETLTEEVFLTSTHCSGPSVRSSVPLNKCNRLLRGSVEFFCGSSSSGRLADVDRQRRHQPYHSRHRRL
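Purified cruzain at 1.5 nM, pre-incubated 15 min with compound at room temperature in 100 mM sodium acetate pH 5.5, 5 mM DTT, 0.00005% Triton X-100. Reaction started with 2 uM Z-FR-AMC; AMC fluorescence increase over 60 s gives rate.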
Cruzain inh Det: blocks cruzain activity in presence of Triton detergent | P25779 | purified cruzain, Z-FR-AMC fluorescence, 0.01% Triton | Potency, µM, inactives show max response, negative = inhibition, actives largely listed as inhibitors | 0.43% of 200,000 active | AID 1478;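 note: plate controls were neutral wells for no effect and buffer without enzyme for full effect; nearly all actives have a fitted effect of over 40% in size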
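In this qHTS format, compounds are incubated with 1.5 nM cruzain for 15 min at room temperature before 2 uM Z-FR-AMC is added. Release of AMC is followed at 360/450 nm, and progress is taken as the 60 s fluorescence difference.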
Starred values were filed as active, the others as inactive. Calls come from the whole dose curve; as a rule, active = well fitted curve in the direction sought with a large enough effect; inconclusive = small, poorly fitted or top-dose-only effect, or another doubt; inactive = no such curve, though single readings can be large; an effect the other way counts as inactive or inconclusive. Potency is the fitted concentration of half-maximal effect.

For CCC1=C2CC[C@H]3C(=O)N(C)C(=O)[C@H]3[C@H]2[C@@]2(C)C(=O)N(CC(=O)OC)C(=O)N2C1=O the results were Cruzain inh noDet 11.8% and Cruzain inh Det -6.3%.
COc1ccc(-c2[nH]n(-c3ccc([N+](=O)[O-])cc3)c(=O)c2C=NCc2ccc(F)cc2)cc1 was read as Cruzain inh noDet 25.1µM* and Cruzain inh Det -5.6%.
Screening CCC(C)Sc1nc2c(cnn2-c2ccc(C)cc2)c(=O)[nH]1 (stereo not drawn) returned Cruzain inh noDet 20µM* and Cruzain inh Det 1.7%.
O=C(NC(NC(=S)Nc1ccccc1)C(Cl)(Cl)Cl)c1cccc(Cl)c1 (stereo not drawn) was read as Cruzain inh noDet -9.1% and Cruzain inh Det inconclusive.
Screening Cc1ccc(-c2ccc(C(=O)Nc3ccccc3)o2)c2ccccc12 returned Cruzain inh noDet inconclusive and Cruzain inh Det -18.8%.
COc1ccc(C2CC(c3ccccc3)=NN2C(=O)COC(=O)CNC(=O)c2ccccc2)cc1 (stereo not drawn) was read as Cruzain inh noDet 10µM* and Cruzain inh Det 8.91µM*.
Screening CN(Cc1c(O)ccc2c1oc(=O)c1ccccc12)C1CCCCC1 returned Cruzain inh noDet -26.3% and Cruzain inh Det -19.8%.
For Cc1ccccc1-c1cc(C(=O)Nc2sc(C(=O)OC(C)C)c(C)c2C#N)c2ccccc2n1 the results were Cruzain inh noDet 10µM* and Cruzain inh Det 0.2%.
Screening O=C(NCCC1=CCCCC1)c1ccc2c(c1)N(Cc1ccc(Cl)cc1)C(=O)c1ccccc1S2=O (stereo not drawn) returned Cruzain inh noDet -45.1% and Cruzain inh Det -3.0%.
For COc1ccc2cc3cc(C(=O)NCc4ccc5c(c4)OCO5)oc3nc2c1 the results were Cruzain inh noDet -17.1% and Cruzain inh Det -9.2%.
Cn1cc(-c2nc3cnc(N4CCNCC4)nc3n(C3CC3)c2=O)c2ccccc21 was read as Cruzain inh noDet -7.0% and Cruzain inh Det -6.8%.
For CCCSc1ncc(Cl)c(C(=O)Nc2c(C(=O)Nc3ccc(OC)cc3)oc3ccccc23)n1 the results were Cruzain inh noDet -20.2% and Cruzain inh Det 0.4%.
Screening CCOC(=O)c1ccccc1NC(=O)N1CCCn2nc(C)cc21 returned Cruzain inh noDet 0.8% and Cruzain inh Det -2.8%.
Cn1c(=O)c2c(-c3ccccc3)n(CCCO)cc2n(C)c1=O was read as Cruzain inh noDet -5.0% and Cruzain inh Det 1.7%.
Cc1ccccc1Nc1nc(-c2sc(NC(=O)c3cccc(Cl)c3)nc2C)cs1 was read as Cruzain inh noDet 6.31µM* and Cruzain inh Det 1.6%.
For CCc1ccc(-n2c(=O)c3c4c(sc3n(CC(=O)NCCCOC)c2=O)CCCC4)cc1 the results were Cruzain inh noDet -8.6% and Cruzain inh Det -5.7%.
For Cc1cnc(CNc2ncncc2-c2ccc3c(c2)OCO3)cn1 the results were Cruzain inh noDet 1.5% and Cruzain inh Det -0.3%.
Cc1ccc2oc3c(c(=O)c2c1)C(c1cccc(Br)c1)N(Cc1ccco1)C3=O (stereo not drawn) was read as Cruzain inh noDet 25.1µM* and Cruzain inh Det 7.1%.
For O=C(Nc1cc(Cl)ccc1Cl)C1(c2cccs2)CCOCC1 the results were Cruzain inh noDet -11.4% and Cruzain inh Det -5.6%.
`COc1ccc(NC(=O)c2oc3ccccc3c2NC(=O)c2cc(OC)c(OC)c(OC)c2)cc1` gave Cruzain inh noDet 21.0% and Cruzain inh Det -2.2%.
CCn1cc(C(=O)NCc2ccccc2Cl)c(=O)c2cc(S(=O)(=O)N3CCc4ccccc4C3)ccc21 was read as Cruzain inh noDet 12.6µM* and Cruzain inh Det -3.4%.
For CN1/C(=C\C(=S)NC(=O)c2ccccc2Cl)C(C)(C)c2ccccc21 the results were Cruzain inh noDet 31.6µM* and Cruzain inh Det 25.1µM*.
For Cc1ccc(S(=O)(=O)c2nc(-c3ccc(F)cc3)oc2SCC(=O)c2ccccc2)cc1 the results were Cruzain inh noDet inconclusive and Cruzain inh Det -1.0%.
Screening O=C(O)c1ccc(COc2ccc3c4c(c(=O)oc3c2)CCC4)o1 returned Cruzain inh noDet 0.0% and Cruzain inh Det -4.1%.
For COc1ccc(/C=N/NC(=O)c2ccc(CN3c4cccc5cccc(c45)S3(=O)=O)cc2)cc1 the results were Cruzain inh noDet 15.8µM* and Cruzain inh Det -9.2%.
Cc1ccc(CNc2ncccc2-c2nc3cc(Cl)ccc3o2)cc1 was read as Cruzain inh noDet 10µM* and Cruzain inh Det -12.5%.
`N#Cc1ccc(OC(=O)c2ccc(N=C(N)N)cc2)cc1` gave Cruzain inh noDet -0.9% and Cruzain inh Det 1.2%.
Screening COc1ccccc1-c1noc(CSc2nc3ccc(C)cc3[nH]2)n1 returned Cruzain inh noDet 9.1% and Cruzain inh Det -11.0%.
`CC(=O)N1CCc2c(sc3c2c(=O)n(CCc2ccccc2)c(=O)n3Cc2ccccc2C)C1` gave Cruzain inh noDet inconclusive and Cruzain inh Det -6.4%.
`CCOC(=O)C1=C(CSc2nc(-c3ccccc3)ccc2C#N)OC(N)=C(C#N)C1c1ccccc1` (stereo not drawn) gave Cruzain inh noDet 25.1µM* and Cruzain inh Det -1.6%.
`O=[N+]([O-])c1cccc(-c2ccc(/C=N/n3c(-c4ccccc4)n[nH]c3=S)o2)c1` gave Cruzain inh noDet 15.8µM* and Cruzain inh Det -4.1%.
For COCCn1c(-c2ccco2)csc1=Nc1cccnc1 the results were Cruzain inh noDet -0.2% and Cruzain inh Det -3.5%.
`N=C1/C(=C\c2ccc(SCc3ccco3)o2)C(=O)N=C2SC=NN12` gave Cruzain inh noDet inconclusive and Cruzain inh Det -19.5%.
For Cc1ccc2nc(NC(=O)c3nc(SCc4ccccc4C)ncc3Cl)sc2c1 the results were Cruzain inh noDet 4.1% and Cruzain inh Det -1.6%.
Cc1ccc(C)c(Cn2cc(CCC(=O)NC3CCCCC3)c3ccccc32)c1 was read as Cruzain inh noDet 1.0% and Cruzain inh Det -0.1%.
`CC1=NN2C(=N)/C(=C\c3ccc(SCc4ccccc4)o3)C(=O)N=C2S1` gave Cruzain inh noDet 7.94µM* and Cruzain inh Det -0.9%.
For COc1ccccc1NC(=O)c1c(NC(=O)c2ccco2)sc2c1CCC2 the results were Cruzain inh noDet 7.94µM* and Cruzain inh Det -5.0%.
CC(=O)[C@@H]1[C@@H]2C(=O)N(C3CCCCC3)C(=O)[C@@H]2C2c3ccccc3C=CN21 (stereo partly drawn) was read as Cruzain inh noDet -15.3% and Cruzain inh Det 1.4%.
Screening COc1ccc(N(Cc2ccccc2)S(=O)(=O)c2cccc(C(=O)NC3=NCCS3)c2)cc1 returned Cruzain inh noDet 25.1µM* and Cruzain inh Det 3.9%.
For O=C1c2cccc3cccc(c23)C(=O)N1c1ccc2ncccc2c1 the results were Cruzain inh noDet inconclusive and Cruzain inh Det 17.8µM*.
Screening CC[C@@H]1C(c2ccc(F)cc2)=NN(c2ccc(Br)cc2)[C@H]1C(=O)N1CCOC1=O returned Cruzain inh noDet inconclusive and Cruzain inh Det -5.8%.
Cc1c(NS(=O)(=O)c2ccc3c(c2)OCCO3)cccc1-c1nc2cccnc2s1 was read as Cruzain inh noDet 15.8µM* and Cruzain inh Det -1.2%.
COc1ccccc1NC(=O)CSc1nc2nccnc2c(=O)n1CCc1c[nH]c2ccccc12 was read as Cruzain inh noDet 3.6% and Cruzain inh Det -2.7%.
Screening COc1ccc(-c2nn(-c3ccccc3)cc2/C=C2/SC(=S)N(Cc3ccco3)C2=O)c(C)c1 returned Cruzain inh noDet 3.16µM* and Cruzain inh Det 0.5%.
`Cc1oc(-c2ccccc2Cl)nc1CS(=O)(=O)CC(=O)NC(C)CCc1ccccc1` (stereo not drawn) gave Cruzain inh noDet inconclusive and Cruzain inh Det -7.9%.
Screening Cc1cc(C)cc(Nc2nc3ccccc3n3cnnc23)c1 returned Cruzain inh noDet 6.4% and Cruzain inh Det -1.8%.
